# Experimental data reported in PubChem BioAssay.
# Activity calls are given as the source filed them.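 How the source made its calls, unless noted: active means fluorescence slope after compound addition differing from the mean of all screened samples at 99.7% confidence, in either direction; inactive means the rest.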
# Key:
# [1] = inhibitors of TNFa-induced NFkB p65 translocation, primary screen, imaging, HUVEC, MLSMR starter and 10KST1 sets (AID 438;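 active means inhibition above 20% together with a positive visual image hit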;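 further: compound added about 3h40 before a 20 min TNFalpha stimulation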;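 on inhibition: signal is the nuclear over cytoplasmic p65 intensity ratio per well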); settings: HUVEC TNFa-induced p65 nuclear translocation; cell count: measured here: nuclei count (cytotoxicity indicator), at 2.08 µM; inhibition: at 2 µM, stronger effect = higher value, 0% TNFa-plus-vehicle, 100% no-TNFa wells
# [2] = reduction of polyQ htt aggregates in cells – imaging, exon1htt(103Q)mCFP cells, high-content imaging, primary screen (AID 483;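 active means visual image review flags a hit and inhibition of aggregation exceeds 20%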;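 further: compound exposure lasted 3 days before fixation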;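 on nuclei count: percent of the per-plate median nuclei count of sample wells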); settings: exon1htt(103Q)mCFP cell line, aggregate imaging, at 2 µM; inhibition of aggregation: stronger effect = higher value; nuclei count: measured here: cell count, toxicity
# [3] = endothelial E-selectin expression blockers – imaging, HUVEC, immunofluorescence, MLSMR starter and 10KST1 sets, primary screen (AID 487;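 active means visually confirmed hit in the image check and inhibition above 20%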;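 on inhibition: signal is fraction of cell area covered by stained E-selectin grains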;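 on nuclei count: 100% = median nuclei count of all wells on the same plate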); settings: HUVEC TNFalpha-induced E-selectin immunofluorescence imaging, at 2 µM; inhibition: stronger effect = higher value; nuclei count: measured here: cell number, toxicity
# [4] = target: Voltage-gated potassium channel subunit beta-2 (Rattus norvegicus) (UniProt P62483); assay: inhibitors of rat Kvbeta2 reductase activity – biochemical, NADPH fluorescence, primary screen (AID 622;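 active means fluorescence slope higher than the sample average by over 3 SD, cut at about -0.22 in these data, passing the limit was not always enough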;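 further: slope of raw intensity against log time taken from 70 to 1610 s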); settings: recombinant KvBeta, 4-cyanobenzaldehyde reduction, at 10 µM, stronger effect = higher value
# Chain of Voltage-gated potassium channel subunit beta-2 (Rattus norvegicus) (P62483 whole entry, looked up): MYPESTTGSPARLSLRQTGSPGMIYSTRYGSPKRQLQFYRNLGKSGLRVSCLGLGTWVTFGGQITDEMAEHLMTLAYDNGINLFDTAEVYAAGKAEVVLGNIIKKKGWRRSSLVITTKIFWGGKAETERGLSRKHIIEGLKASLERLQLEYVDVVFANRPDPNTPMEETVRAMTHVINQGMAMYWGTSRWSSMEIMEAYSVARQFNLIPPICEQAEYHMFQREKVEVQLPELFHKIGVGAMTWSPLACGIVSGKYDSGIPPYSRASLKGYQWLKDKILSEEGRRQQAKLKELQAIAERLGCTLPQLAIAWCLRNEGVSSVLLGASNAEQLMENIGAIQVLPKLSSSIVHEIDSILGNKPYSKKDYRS
# [5] = target: Voltage-gated potassium channel subunit beta-2 (Rattus norvegicus) (UniProt P62483); assay: enhancers of rat Kvbeta2 NADPH turnover – biochemical, NADPH fluorescence, primary screen (AID 623;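 active means NADPH fluorescence slope more negative than the mean of all samples by about 3 SD, 99.7% confidence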;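 further: fluorescence intensity change per second fitted from 20 to 320 s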); settings: Recombinant KvBeta, NADPH fluorescence decrease slope, 10 min; at 10 µM; stronger effect = lower value
# [6] = target: Alpha-2C adrenergic receptor (Homo sapiens) (UniProt P18825); assay: compounds altering alpha2C-coupled GIRK flux – cell-based, HEK293 alpha2C/GIRK1/2, thallium flux, primary screen (AID 624); settings: thallium flux BTC fluorescence, at 10 µM, actives lie on both sides;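 further: slope of fluorescence ratio to pre-addition baseline per second over 15 to 24 s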
# Chain of Alpha-2C adrenergic receptor (Homo sapiens) (P18825 whole entry, looked up): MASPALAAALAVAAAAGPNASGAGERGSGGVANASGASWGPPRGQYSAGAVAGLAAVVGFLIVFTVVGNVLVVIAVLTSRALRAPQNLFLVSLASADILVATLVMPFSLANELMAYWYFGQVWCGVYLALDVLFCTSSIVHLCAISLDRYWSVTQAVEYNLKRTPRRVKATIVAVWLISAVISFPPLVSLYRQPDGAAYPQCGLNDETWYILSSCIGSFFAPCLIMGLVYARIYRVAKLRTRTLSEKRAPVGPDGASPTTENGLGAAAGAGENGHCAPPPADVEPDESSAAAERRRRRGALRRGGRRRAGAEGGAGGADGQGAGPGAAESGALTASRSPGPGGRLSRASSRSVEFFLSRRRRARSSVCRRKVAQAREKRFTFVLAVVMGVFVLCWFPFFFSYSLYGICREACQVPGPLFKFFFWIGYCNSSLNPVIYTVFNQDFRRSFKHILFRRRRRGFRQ
# [7] = blockers of RIG-like receptor reporter activation – cell-based, Sendai virus stimulus, luciferase, 10K MLSCN set, TLR/RLR signaling modifier project, primary screen (AID 602276;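 active means inhibition at or above 50% at 10 µM; inactive means inhibition below 50%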;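 further: firefly luciferase from ISG56 promoter only with Renilla not read in this screen; 0% = Sendai virus plus DMSO and 100% = medium plus DMSO without virus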); settings: HEK293 RL24 IRF3 luciferase reporter, at 10 µM, stronger effect = higher value
# [8] = TLR3 IRF3 reporter activation blockers – cell-based, poly I:C stimulus, luciferase, 10K MLSCN set, primary screen (AID 602277;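 active means inhibition of the reporter signal at or above 50%; inactive means inhibition below 50%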); settings: HEK293-TLR3 RL24 IRF3 luciferase reporter, at 10 µM, stronger effect = higher value
SMILES,cell count [1],inhibition [1],inhibition of aggregation [2],nuclei count [2],inhibition [3],nuclei count [3],fluorescence slope [4],NADPH fluorescence slope [5],slope [6],inhibition [7],inhibition [8]
CC1=C(n2nnc3ccccc32)C(c2ccccc2)C(C#N)=C(N)O1 (centres undefined),424,1.5% (inactive),13.7% (inactive),90.7%,27.5% (inactive),113%,-0.364 (inactive),-0.00012 (inactive),0.00512 (inactive),17.5% (inactive),32% (inactive)
CCN(C1CCCCC1)S(=O)(=O)c1ccc(S(=O)(=O)N2CCN(CCC#N)CC2)cc1,870,3.3% (inactive),8% (inactive),102%,-28.6% (inactive),108%,-0.584 (inactive),-1.5e-05 (inactive),0.00677 (inactive),-5.6% (inactive),52% (active)
COc1ccc(S(=O)(=O)N2Cc3ccccc3CC2C(=O)Nc2ccc(O)cc2)cc1OC (centres undefined),772,-2.9% (inactive),-7.4% (inactive),119%,-42.8% (inactive),114%,-0.556 (inactive),-6e-05 (inactive),0.0071 (inactive),8.15% (inactive),29.5% (inactive)
CC(C)Cn1c(N)c(C(=O)NCCN2CCOCC2)c2nc3ccccc3nc21,440,-2.8% (inactive),-15.6% (inactive),101%,-37.1% (inactive),81.3%,-0.0147 (inactive),-9e-06 (inactive),0.00559 (inactive),19.1% (inactive),19.8% (inactive)
Cc1ccc(S(=O)(=O)C2(C(=O)Nc3nccs3)CC2)cc1,584,6.5% (inactive),0% (inactive),95.6%,-69.3% (inactive),103%,-0.586 (inactive),-2.1e-05 (inactive),0.00637 (inactive),13% (inactive),32.7% (inactive)
COc1ccc(OCc2nc(C#N)c(N3CCN(c4ccc(OC)cc4)CC3)o2)cc1,479,2.9% (inactive),-2.2% (inactive),73.6%,15.1% (inactive),89.2%,-0.421 (inactive),2.3e-05 (inactive),0.0041 (inactive),-5.28% (inactive),3.87% (inactive)
COc1ccc(C(=O)c2ccc(OC)c(N)c2)cc1N,298,-11.7% (inactive),-64.9% (inactive),3.2%,-187% (inactive),111%,-0.465 (inactive),-7.4e-05 (inactive),0.00541 (inactive),35% (inactive),27.2% (inactive)
c1ccn2c(SCc3ccc4c(c3)OCCO4)nnc2c1,793,-10.5% (inactive),11.4% (inactive),88.9%,-56.4% (inactive),117%,-0.583 (inactive),5.1e-06 (inactive),0.00773 (inactive),-29.2% (inactive),-95% (inactive)
Cn1c(C(=O)NCCN2CCN(c3ccccc3F)CC2)cc2c(=O)n(C)c3ccccc3c21,1100,11% (inactive),12.6% (inactive),119%,-30.2% (inactive),112%,-0.571 (inactive),-2.1e-05 (inactive),0.00598 (inactive),4.48% (inactive),16% (inactive)
O=C(CCn1cccc1)N1CCc2ccccc21,281,6.5% (inactive),-5.2% (inactive),108%,-12% (inactive),106%,-0.554 (inactive),2e-05 (inactive),0.00578 (inactive),-13.2% (inactive),-44.8% (inactive)
Cc1cc(C)n(C2=NS(=O)(=O)c3ccccc32)n1,343,-2.4% (inactive),7.1% (inactive),92%,70.9% (active),78.2%,-0.576 (inactive),-1.6e-05 (inactive),0.00396 (inactive),-8.5% (inactive),-27.5% (inactive)
Nc1nnn(Cc2ccccc2)n1,885,8.7% (inactive),5.4% (inactive),114%,-20.6% (inactive),114%,-0.566 (inactive),-2.4e-05 (inactive),0.00494 (inactive),0.136% (inactive),99.3% (active)
Cc1cccc(-n2ncc3c(N(CCO)CCO)ncnc32)c1,635,1.4% (inactive),-5% (inactive),53.9%,-35.6% (inactive),125%,-0.513 (inactive),-1.8e-05 (inactive),0.00728 (inactive),-28.4% (inactive),-84.3% (inactive)
CC(CCc1ccccc1)NCc1ccncc1 (centres undefined),564,3% (inactive),-1.8% (inactive),109%,-75.4% (inactive),130%,-0.409 (inactive),-1.4e-05 (inactive),0.00748 (inactive),12.9% (inactive),23.5% (inactive)
